RXFP1 ag: qHTS Assay for Agonists of the Relaxin Receptor RXFP1; HEK293T-RXFP1 cAMP TR-FRET, 30 min; response scale: percent of porcine relaxin response, buffer zero; AID 2676, 2010; Relaxin receptor 1 (Homo sapiens), Q9HBX9; 0.3% of 370,000 active; Potency, µM (doses to about 57.5 µM), for the others: at the top dose activation, hits mostly activators; active means well fitted activation curve with a large enough effect; inconclusive means small, poorly fitted or top-dose-only effect; further: potency means the concentration at half of the fitted maximal effect; on the % scale 0 is the no-effect control and ±100 the full control effect; nearly all actives have a fitted effect of over 60% in size
Target sequence (Q9HBX9 whole entry, looked up): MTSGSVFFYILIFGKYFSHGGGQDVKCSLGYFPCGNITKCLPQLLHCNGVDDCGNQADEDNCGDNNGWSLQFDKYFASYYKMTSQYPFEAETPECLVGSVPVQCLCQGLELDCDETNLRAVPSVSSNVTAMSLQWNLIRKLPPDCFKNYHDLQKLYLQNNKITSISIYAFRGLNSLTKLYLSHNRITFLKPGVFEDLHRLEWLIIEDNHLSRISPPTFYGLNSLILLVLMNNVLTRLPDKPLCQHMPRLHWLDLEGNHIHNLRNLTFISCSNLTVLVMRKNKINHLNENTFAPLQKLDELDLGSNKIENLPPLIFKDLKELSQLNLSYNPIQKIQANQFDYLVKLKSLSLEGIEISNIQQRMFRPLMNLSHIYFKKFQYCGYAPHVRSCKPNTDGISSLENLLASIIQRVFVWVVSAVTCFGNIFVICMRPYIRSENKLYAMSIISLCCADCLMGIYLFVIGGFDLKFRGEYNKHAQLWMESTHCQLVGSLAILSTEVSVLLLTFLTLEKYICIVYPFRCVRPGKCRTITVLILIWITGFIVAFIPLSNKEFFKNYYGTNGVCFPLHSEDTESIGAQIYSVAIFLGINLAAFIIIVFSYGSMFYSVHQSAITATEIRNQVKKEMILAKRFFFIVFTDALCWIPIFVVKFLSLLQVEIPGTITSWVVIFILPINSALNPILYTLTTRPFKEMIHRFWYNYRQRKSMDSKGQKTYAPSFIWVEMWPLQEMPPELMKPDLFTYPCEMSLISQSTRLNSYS
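Agonist response is measured as cAMP accumulation in an RXFP1-transfected HEK293T line under PDE4 inhibition. Values are scaled between buffer-only and 29 nM porcine relaxin, and EC50s come from standard Hill equation fits.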
pAkt inh: HTS Assay for Inhibitors of Akt Phophorylation: Primary Screen | Neuro2A IGF-stimulated pAkt S473 HTRF, 20 min; active compounds read low | activity change, % for hits at 50 µM | 0.32% of 360,000 active | AID 651550, 2012; in the data active means activity change below about -80%; inconclusive means mostly about -51% to -80%; further: on the % scale 0 is the no-effect control and ±100 the full control effect
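Single-point screen (50 µM final compound) in Neuro2A cells stimulated 20 min with 6 nM IGF at 37 deg C. After lysis, Ser473-phosphorylated Akt read by HTRF (ex 330 nm, em 615/665 nm) as the 665/615 ratio.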
gsp antagonist: qHTS for Antagonists of gsp, the Etiologic Mutation Responsible for Fibrous Dysplasia/McCune-Albright Syndrome: qHTS. gsp-mutant cells, cAMP HTRF, 30 min. 0.4% of 340,000 active. Potency, µM (highest dose often 76.9 µM), without a hit: top-dose activity change, negative = inhibition, most hits filed as inhibitors; calls by dose curve; cell line not stated here;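 further: intracellular cAMP measured with PDE inhibitor Ro 20-1724 present during compound exposure; potency means the concentration at half of the fitted maximal effect; on the % scale 0 is the no-effect control and ±100 the full control effect; nearly all actives have a fitted effect of over 65% in size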
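G418-selected cells were plated in DMEM/10% FBS for 16-24 h at 37C, then treated with compounds plus the PDE inhibitor […] (300 uM solution added) for 30 min at 37C. Intracellular cAMP was measured by HTRF after 30 min lysis at room temperature.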
gsp ag: qHTS for Agonist of gsp, the Etiologic Mutation Responsible for Fibrous Dysplasia/McCune-Albright Syndrome: qHTS; Potency, µM (titrated, usually from 76.9 µM), for the others: at the highest dose activation (cAMP increase), hits mostly activators; gsp mutant cells, cAMP HTRF, 30 min; 0.13% of 340,000 active; AID 624287, 2012; active means well fitted activation curve with a large enough effect; inconclusive means small, poorly fitted or top-dose-only effect, or another doubt; inactive means no such curve, though single readings can be large or run the other way; cell line not stated here;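 further: phosphodiesterase inhibitor Ro 20-1724 added with compounds to block cAMP breakdown; potency means the concentration at half of the fitted maximal effect; nearly all actives have a fitted effect of over 60% in size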
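Cells stably selected in G418 were plated at 2000/well, grown 16-24 hr, then given compounds in DMSO with the PDE inhibitor […] (300 uM solution added) for 30 min at 37C; cAMP was read by HTRF.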
RXFP1 antag: qHTS Assay for Antagonists of the Relaxin Receptor RXFP1. AID 1259400, 2018. Relaxin receptor 1 (Homo sapiens), Q9HBX9. HEK293-RXFP1, relaxin-stimulated cAMP HTRF, 30 min; active compounds read low. 0.59% of 350,000 active. activity change, negative = inhibition, % at 57.5 µM;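 active means activity change of -60% or lower, but not beyond a set lower limit; inconclusive means change between -60% and -40%, or beyond the set limit; inactive means change above -40%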; further: on the % scale 0 is the no-effect control and ±100 the full control effect
An asterisk follows results filed as active; i = inactive; ? = inconclusive; nt = not tested or not shown; ! = not active in a repeat; [ ] = dose if it differs, or a comment. Hits are enriched below; roughly 1.2% of the tested compounds scored in any of these assays.

SMILES	RXFP1 ag	pAkt inh	gsp antagonist	gsp ag	RXFP1 antag
Cc1ncc(CO)c2c1Oc1nc(-c3ccccc3F)nc(SCC(=O)N(C)c3ccccc3)c1C2	0%	i	40µM*	-23%	-91*
Cc1ccc(-c2nc(-c3cc4c([nH]c3=O)CC(C)(C)CC4=O)sc2C)cc1	5%	nt	nt	nt	-7
CCc1ccc(CNC(=O)CCCN2C(=O)CCn3nc(-c4cccn4C)cc32)cc1	3%	nt	nt	nt	2
CCCOc1ccc(NC(=O)CC2C(=O)N(c3cccc(OC)c3)C(=O)N2Cc2cccs2)cc1 (centres undefined)	0%	nt	nt	nt	-7
COCc1nnc(NC(=O)c2ccco2)s1	-1%	i	8%	-6%	-3
COc1ccc(CCNc2ncnc3c2oc2ccccc23)cc1OC	0%	i	?	?	-36
CCOC(=O)c1cnc(-n2nc(C)cc2C)nc1Nc1ccc(C)cc1	3%	i	4%	-38%	-5
CCn1c(=S)[nH]c2scc(-c3cccs3)c2c1=O	16µM*	i	-18%	?	-14
CC(C)CCn1c(SCc2cccc(F)c2)nc2ccsc2c1=O	4%	nt	nt	nt	-76*
Cc1ccc2c(c1)-c1cc(C)nn1C(c1cc(Br)ccc1O)N2 (centres undefined)	-3%	nt	nt	nt	-114*
CC1=NN(c2ccccc2)C(=O)/C1=C\C=C\c1ccccc1	2%	i	-8%	15%[15.4 µM]	-63*
CCN(CC)S(=O)(=O)c1cccc(N=Nc2c(O)c3ccccc3oc2=O)c1	16µM*	i	3%	?	-3
O=C(C1CCCN(S(=O)(=O)c2cccc3nsnc23)C1)N1CCN(c2ccccc2)CC1 (centres undefined)	2%	nt	nt	nt	nt
CCOc1ccc(NC(=O)CSc2nc3ccsc3c(=O)n2C(C)CC)cc1 (centres undefined)	-1%	nt	nt	nt	2
O=c1oc2ccccc2c(Nc2ccc(Cl)cc2)c1[N+](=O)[O-]	-4%	i	28µM*	-6%	-1
Cc1cccc(N2CCN(C(=O)CCn3c(=S)[nH]c4cc5c(cc4c3=O)OCO5)CC2C)c1 (centres undefined)	0%	i	-19%	21%	-77*
Oc1ccc(/C=N/NC(=S)NC2CC3CCC2C3)cc1 (centres undefined)	-1%	i	-10%	10%	-25
Cc1cc2ccc3ccccc3c2cc1CN(C)C	0%	i	7%	-5%[15.4 µM]	-107*
COc1ccc(NC(=O)c2ccc3c(=O)n(-c4ccc(OC)cc4OC)c(=S)[nH]c3c2)cc1	1%	i	-90%	32%[15.4 µM]	-13
O=C(NCC(=O)N1CCCCC1)c1sc2ccccc2c1Cl	0%	i	5%	20%	9
COC(=O)c1ccc(NC(=O)C2CC(=O)N(c3cc(C)ccc3C)C2)cc1 (centres undefined)	-3%	-105%*	1%	?	-1
O=C(Cc1ccc(F)cc1)Nc1nc(-c2ccc(F)cc2)cs1	0%	i	0%	-10%[15.4 µM]	?
Cc1cccc[n+]1C1C(c2ccccc2)C(C#N)=C(C(=C=[N-])C#N)NC1(O)C1CC1 (centres undefined)	15%	?	18%	?	21
Cc1oc2c(c1C(=O)c1ccccc1)C(=O)C(=O)c1ccccc1-2	2%	?	?	1%	-66*
COc1cc(OC)c(OC)cc1/C=N/NC(=O)c1cc(-c2cccn2C)n[nH]1	0%	nt	4%	-53%	-9
SMILES	RXFP1 ag	pAkt inh	gsp antagonist	gsp ag	RXFP1 antag
O=[N+]([O-])c1ccc(O)c(Nc2ncnc3ccc(Br)cc23)c1	3%	i	35µM*	0%	-10
Cc1cccc(CS(=O)(=O)c2ncc(Cl)c(C(=O)NCc3ccc4c(c3)OCO4)n2)c1	0%	nt	-2%	0%	-87*
O=C1/C(=C/c2ccccc2)SC(=S)N1CC(=O)N1CCCCC1c1cccnc1 (centres undefined)	-4%	i	40µM*	30%	7
Cc1nc(SCc2ccc(Cl)c(Cl)c2)n[nH]1	0%	i	-7%	0%	7
Cc1c(C#N)c2ncnc(N)c2n1-c1ccccc1	3%	-104%*	-7%	17%	-6
Oc1c(Cl)cc(CN2CCOCC2)c2cccnc12	0%	i	1%	?	-19
CN(C)Cc1c(C(=O)N/N=C/c2cccc(OCc3ccccc3)c2)nnn1-c1nonc1N	1%	i	50µM*	-43%	-15
CC(Sc1ncnc2c1cnn2-c1ccccc1)C(=O)NCC1CCCO1 (centres undefined)	2%	i	-9%	30%	5
COc1ccc(C)cc1NC(=O)c1ccc2c(SCC(=O)O)c3c(nc2c1)CCCC3	0%	i	-10%	-26%	2
O=C(Nc1ccc2oc(-c3cc(Br)ccc3Cl)nc2c1)c1cc2ccccc2o1	20µM*	nt	nt	nt	5
CCc1ccc(CN(Cc2ccco2)C(=O)COc2ccccc2Cl)cc1	-3%	nt	nt	nt	-61*
O=C(Cn1cc([N+](=O)[O-])cn1)N1N=C(C(F)F)CC1(O)C(F)F (centres undefined)	1%	i	9%	-61%	8
Cc1ccc(NC(=O)N2CCCC2C(=O)NCCc2ccccc2)cc1 (centres undefined)	1%	-121%*	7%	-14%	6
COc1cc2c(cc1OC)CN(CC(=O)Nc1ccc(C#N)cc1)CC2	1%	-107%*	-1%	-2%	2
CN(C)CCCN(C(=O)c1ccc(S(=O)(=O)N2CCc3ccccc32)cc1)c1nc2c(Cl)cccc2s1	2%	i	-9%	-26%	-5
N#CC(C(=O)NCc1ccccc1)c1nc2ccccc2nc1N1CCCC1 (centres undefined)	6%	-84%*	10%	?	-1
CCCc1cc(C(=O)N(C2CCCCC2)C2CCCCC2)no1	0%	i	-26%	-51%	-70*
Cc1cccc(N=Cc2cc(Br)cc(Cl)c2O)c1	9%	i	-34%	3%[15.4 µM]	-64*
Cc1cccc(NC(=O)CSc2cn(CC(=O)N3CCC(C)CC3)c3ccccc23)c1C	2%	nt	nt	nt	-8
COc1ccc(CNC(=O)c2nc(S(=O)(=O)Cc3ccccc3)ncc2Cl)cc1	-3%	nt	?	-12%	-119*!
CCCCN(CC)CCCNC(=O)Nc1sc2nc3n(c(=O)c2c1C)CCC(C)CC3 (centres undefined)	11%	nt	nt	nt	-10
